Screening results: PubChem, The Scripps Research Institute Molecular Screening Center
The list is not random: actives were taken first. Their share in the collection is about 3.4%.
ADAM10 inh = inhibits human ADAM10 | inhibition, % at 7 µM | actives 0.62% (n = 370,000) | recombinant ADAM10, EDANS/DABCYL FRET peptide cleavage, 3 h | AID 720582;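 active = inhibition above a per-campaign cutoff equal to the mean of compounds falling between control-based bounds plus 3 SD, cut at about 20% in these data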
KLK7 zymogen act = activates the human kallikrein-7 zymogen; P49862; purified proKLK7, EDANS-DABCYL substrate fluorescence; 100% is mature enzyme control, 0% vehicle; activation, % at 7 µM; actives 0.9% (n = 370,000); AID 652039;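 active = activation above the mean of all tested compounds plus 3 SD, computed per campaign excluding outliers beyond control limits, cut at about 13% in these data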
sPLA2-III inh = Blocks human group III sPLA2 activity; actives 0.56% (n = 370,000); inhibition, % at 12.2 µM; Q9NZ20; QFRET BODIPY PC-A2 liposome hydrolysis, fluorescence;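 active = inhibition above mean plus 3 SD of compounds lying within the high and low control bounds, cut at about 19% in these data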
Target sequence (Q9NZ20 whole entry, looked up): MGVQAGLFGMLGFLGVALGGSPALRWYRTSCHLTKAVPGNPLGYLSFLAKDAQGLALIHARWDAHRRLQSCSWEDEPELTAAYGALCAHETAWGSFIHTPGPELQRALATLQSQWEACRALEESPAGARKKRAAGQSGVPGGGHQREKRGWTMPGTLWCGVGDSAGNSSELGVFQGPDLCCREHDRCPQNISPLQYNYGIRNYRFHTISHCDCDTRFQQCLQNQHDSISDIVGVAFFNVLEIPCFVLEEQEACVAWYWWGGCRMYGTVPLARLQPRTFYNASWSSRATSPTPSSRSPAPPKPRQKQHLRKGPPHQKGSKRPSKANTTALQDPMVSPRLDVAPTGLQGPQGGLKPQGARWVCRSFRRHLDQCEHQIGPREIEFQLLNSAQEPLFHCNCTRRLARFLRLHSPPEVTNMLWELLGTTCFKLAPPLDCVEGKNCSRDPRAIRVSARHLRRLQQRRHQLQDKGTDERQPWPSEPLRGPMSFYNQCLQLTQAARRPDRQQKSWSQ
ADAM17 inh = inhibitors of human ADAM17; inhibition, % at 6.95 µM; actives 0.83% (n = 370,000); P78536; recombinant ADAM17, EDANS/DABCYL FRET peptide cleavage; AID 720648;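 active = inhibition above the mean of compounds lying between control limits plus 3 SD, set per campaign, cut at about 8.5% in these data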
PLCb3 inh = PLC-beta3 (human) inhibition, primary screen; Q01970; Purified PLC-beta3, fluorogenic substrate, fluorescence; inhibition, % at 12.2 µM; actives 0.18% (n = 370,000); AID 720704; in the data active = inhibition above about 11%
PLCg1 inh = PLC-gamma1 (human) inhibition, primary screen; actives 0.84% (n = 370,000); purified PLC-gamma1, fluorogenic substrate, fluorescence; inhibition, % at 12.2 µM; AID 720700; in the data active = inhibition above about 9.5%
ADAM10 ctr = ADAM10 inhibition, counter-screen for ADAM17 exosite hits; shares compounds with ADAM17 inh; recombinant ADAM10, EDANS/DABCYL FRET peptide cleavage, 3 h; inhibition, % at 6.95 µM; actives 47% (n = 2,900); AID 743256;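 active = mean inhibition over the triplicate runs exceeds the activity threshold set in the earlier primary screen, cut at about 20% in these data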
ADAM17 confirm = human ADAM17 inhibition, confirmation; shares compounds with ADAM17 inh; recombinant ADAM17, EDANS/DABCYL QFRET peptide cleavage; inhibition, % at 6.95 µM; actives 65% (n = 2,900);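 active = mean inhibition across replicates above the hit cutoff set in the primary screen, cut at about 8.5% in these data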
Of the large screens only hits and unclear results are named; the others gave an inactive call (follow-up assays come after a bar, where shown).

OCCn1c(CSc2nnc(-c3ccco3)n2-c2ccccc2)nc2ccc(Cl)cc21	ADAM17 inh 11 | ADAM10 ctr inactive | ADAM17 confirm inactive
C[C@H](O)[C@@H]1CN2CCc3c([nH]c4cccc(-c5ccc6c(c5)OCO6)c34)[C@@H]2C[C@@H]1N(C)C(=O)c1ccco1	none
O=C(Oc1cccc(NC(=O)c2cccs2)c1)c1cccc(S(=O)(=O)N2CCCC2)c1	ADAM17 inh 11.2 | ADAM10 ctr 26.5 | ADAM17 confirm 16.5
O=C(COC(=O)c1n[nH]c2ccccc12)Nc1cccc(S(=O)(=O)N2CCOCC2)c1	none
CCOC(=O)c1c(C)[nH]c(C)c1C(=O)CSc1nc2ccccc2c(=O)n1-c1ccc(F)cc1	ADAM17 inh 10 | ADAM10 ctr 22 | ADAM17 confirm 15
CC(C)(C)OC(=O)NCc1ccc(CNC(=O)c2[nH]cnc2C(=O)N[C@@H](Cc2ccccc2)C(=O)OCc2ccccc2)cc1	ADAM17 inh 12 | ADAM10 ctr 34 | ADAM17 confirm 20
Cc1occc1-c1nnc(SCC(=O)Nc2ccncc2)n1-c1ccccc1	none
COc1ccc(CCNc2oc(COc3ccc(Br)cc3)nc2C#N)cc1OC	ADAM17 inh 10 | ADAM10 ctr 34 | ADAM17 confirm 19
COc1ccc(CCN=Cc2c(C)[nH]n(-c3ccc([N+](=O)[O-])cc3)c2=O)cc1OC	none
N/C(=N\OC(=O)CCCc1ccccc1)c1ccccc1	none
COC(=O)C1=C(C)N=C2SCCC(=O)N2C1c1ccc(OC(=O)c2ccco2)cc1 (configuration not stated)	ADAM17 inh 17 | ADAM10 ctr inactive | ADAM17 confirm inactive
COc1cccc(-c2cccc(-c3nc(C(=O)NCc4ccc5c(c4)OCO5)cc4c3[C@H](CCO)N(S(=O)C(C)(C)C)C4)c2)c1 (some centres not stated)	ADAM17 inh 19 | ADAM10 ctr inactive | ADAM17 confirm 10
COC(=O)[C@]12CCCCC=C1N(Cc1ccc(OC)cc1)C(=O)[C@@H]2CC(=O)N1CCCCC1	none
O=c1c2cc3cc(Cl)ccc3nc2ncn1N1CCCCC1	none
Cc1cc(C2(c3ccc(O)c(C)c3)OC(=O)c3ccccc32)ccc1O	ADAM17 inh 11 | ADAM10 ctr inactive | ADAM17 confirm 11
Cc1nc(N2CCN(C)CC2)c2c(C)c(C(=O)Nc3ccc(C)c(F)c3)sc2n1	ADAM17 inh 8.8 | ADAM10 ctr inactive | ADAM17 confirm 8.8
CC(C)C[C@H]1CNC(=O)C(=O)N1C[C@H](Cc1ccc(O)cc1)NC(=O)Cc1ccccc1	none
Cc1cccc(-n2ncc3c(NC(C)C)ncnc32)c1	none
COc1ccc(C2Oc3ccccc3C3=C2C(c2cccs2)n2ncnc2N3)cc1 (configuration not stated)	ADAM17 inh 9.6 | ADAM10 ctr inactive | ADAM17 confirm 9.3
COCCCn1c(-c2ccc(Cl)cc2)n[nH]c1=S	none
Cc1cc(C)nc(NC(=O)C(c2ccccc2)c2ccccc2)n1	ADAM17 inh 8.7 | ADAM10 ctr inactive | ADAM17 confirm inactive
O=C(NCc1ccc(C(=O)NC2CCCC2)cc1)c1cccc(Br)c1	none
C=CCN=C1NC(CCc2ccccc2)C(C(=O)OC)=C(C)N1Cc1cccc(C(F)(F)F)c1 (configuration not stated)	none
CCN(CC)C1Oc2cc3c(cc2C(c2cc(OC)c(OC)c(OC)c2)C1C)OCO3 (configuration not stated)	ADAM17 inh 9.9 | ADAM10 ctr inactive | ADAM17 confirm 9.9
CCCCN(CCCC)CCNC(=O)c1cn(C)c2ccc(S(=O)(=O)N3CCCC3)cc2c1=O	ADAM17 inh 9.4 | ADAM10 ctr inactive | ADAM17 confirm inactive
COc1ccc(CNc2oc(COc3ccc(Cl)cc3)nc2C#N)cc1	ADAM17 inh 11 | ADAM10 ctr 31 | ADAM17 confirm 16
CN1[C@@H]2CC[C@H]1CC(OC(=O)C(CO)c1ccccc1)C2 (some centres not stated)	none
Cc1nc(N2CCCCC2)c2c(C)c(C(=O)Nc3ccc4c(c3)OCCO4)sc2n1	ADAM17 inh 9.6 | ADAM10 ctr inactive | ADAM17 confirm 11.5
CC(C)(C)c1ccc(-c2nc(NCc3cccnc3)c3ccccc3n2)cc1	ADAM17 inh 12.5 | ADAM10 ctr inactive | ADAM17 confirm 12.2
O=C(OC1CCCCC1)c1ccc(NC(=O)c2ccco2)cc1	ADAM17 inh 11.9 | ADAM10 ctr 21.4 | ADAM17 confirm 12.1
O=C1C[C@@H](C(=O)Nc2ccc(Cl)cc2)[C@@H](c2ccccc2)O1	none
COc1ccc(NC(=O)C2Cc3c(-c4ccccc4Oc4ccccc4)ccnc3O2)cc1 (configuration not stated)	ADAM17 inh 9.6 | ADAM10 ctr inactive | ADAM17 confirm inactive
CCOc1ccc(N(CC(=O)Nc2cccc(C)c2)S(C)(=O)=O)cc1	ADAM17 inh 9.0 | ADAM10 ctr inactive | ADAM17 confirm inactive
CCCc1cc(C(=O)N2CCN(c3ccc(C(F)(F)F)cn3)CC2)sc1C	ADAM17 inh 12 | ADAM10 ctr 21 | ADAM17 confirm 14
Cc1ccc(S(=O)(=O)CNC(=S)c2cccc(Cl)c2)cc1	ADAM17 inh 11 | ADAM10 ctr 48 | ADAM17 confirm 26
O=C(NC(=S)Nc1ccc(F)cc1)c1ccc2c(c1)OCCO2	none
Cc1noc(C)c1S(=O)(=O)N(C)C[C@H]1Oc2c(NC(=O)C3CCCCC3)cccc2C(=O)N([C@H](C)CO)C[C@@H]1C	ADAM17 inh 10 | ADAM10 ctr inactive | ADAM17 confirm inactive
CCC[C@H]1[C@@H](NC(=S)Nc2ccccc2Cl)CC[C@@]23CCCN2C(=O)CCC[C@@H]13	none (no result: KLK7 zymogen act)
C[C@@H](NC(=O)c1nc[nH]c1C(=O)N[C@@H](Cc1ccccc1)C(=O)OC(C)(C)C)c1ccccc1	ADAM17 inh 10 | ADAM10 ctr 33 | ADAM17 confirm 14
O=S(=O)(c1ccccc1F)N1CCC(c2nc3ccccc3o2)CC1	ADAM17 inh 9.1 | ADAM10 ctr inactive | ADAM17 confirm inactive
O=C1N[C@@H](Cc2ccccc2)COC(=O)[C@H](Cc2ccc(F)cc2)C/C=C\C[C@H]1CC(=O)N(CCO)Cc1ccccc1	none
Cc1ccccc1CN1CCCCC(NC(=O)c2ccccc2F)C1=O (configuration not stated)	none
Cc1ccccc1NC(=S)NNC(=O)c1ccoc1C	none
COc1ccc(CN(CC#Cc2ccc(C)cc2)C(N)=NC(=O)CCc2ccccc2)c(OC)c1	none
CCn1cc(C2C3=C(CC(C)(C)CC3=O)N(c3ccccc3)C3=C2C(=O)CC(C)(C)C3)c(C)n1	none
COC(=O)[C@]12C[C@H](CC(=O)NCC34CC5CC(CC(C5)C3)C4)C(=O)N(Cc3ccc(Cl)cc3Cl)C1=C[C@H](C1CCCC1)O[C@@H]2C	none
